Hit rate of the full screen: of about 48,000 compounds, about 13,000 (27%) showed an effect of 50% or more. The list shows a part of the results.

The test system of this assay is Wolbachia pipientis. Briefly: Anti-Wolbachia Cell-Based Screen. It is filed as functional. On the set-up: scale not given: in the data most compounds retested in dose-response had high values. The following applies: 5 µM.
Consider `CCn1c(Cn2cncn2)nnc1C1CCN(Cc2ccncc2)CC1`, for which the “Percent Effect” value is on record as -0.7206%. The result for `CCCS(=O)(=O)CCN1CCOC(c2ccsc2)C1` (configuration not stated) reads -6.167%; that for `CCc1cc(N(C)CCc2noc(C)n2)nc(N2CCOCC2)n1`, -13.53%.

On to `CCC(=O)N1CCC(c2nc(O)c3c(n2)CN(C2CCCCC2)CC3)C1` (configuration not stated), for which the “Percent Effect” value is reported as 94.52%. Turning to `CC(C)NC(=O)N1CCC2(CC(=O)N(c3ccsc3)C2)C1` (configuration not stated), the “Percent Effect” value is 94%.

Consider `O=c1[nH]c(-c2ccc(F)c(F)c2)nc2c1CCNC2`, for which the “Percent Effect” value is -21.65%.

In the case of `CN(Cc1nnc2n1CCC2)C(=O)NCCc1ccc2c(c1)OCO2`, the “Percent Effect” value was 2.683%.

Turning to `Cc1ccc(NCc2cncc3c2CCN(C(=O)C2CC=CC2)C3)nn1.Cl`, the “Percent Effect” value is listed as 36.84%.

With `COc1ccc2c(c1)OCC(Cc1ccc(CN)cn1)C2` (configuration not stated), the “Percent Effect” value is recorded as -20.89%. On to `CC(C)(CO)CCCNC(=O)N1CCc2c(F)ccc(F)c2C1`, for which the “Percent Effect” value is 36.67%. Regarding `O=C(C1CC(F)(F)C1)N1C[C@@H]2CN(CC3CCCC3)CCO[C@@H]2C1.O=C(O)C(F)(F)F`, the “Percent Effect” value is recorded as 97.34%. Consider `CC(=O)N1N=C(c2ccccc2)OC1C(=O)NCCc1cccc(F)c1` (configuration not stated), for which the “Percent Effect” value was 137.5%. For `CCc1nnc(C(C)N(C)Cc2c(C)nn(-c3ccccc3)c2C)o1` (configuration not stated), the “Percent Effect” value is on record as 1.844%. Turning to `CS(=O)(=O)N1CCC(NC(=O)COc2ccc(Br)cc2Cl)CC1`, the “Percent Effect” value stood at 124.9%.

On to `OCC(O)CN(CCN1CCOCC1)Cc1ccco1` (configuration not stated), for which the “Percent Effect” value is listed as 99.07%.

As for `Cc1cc(C(=O)N2CCc3c(ncnc3N3CCOCC3)C2)[nH]n1`, the “Percent Effect” value was -12.68%. Consider `CN1CCC2(CCN(CC3CC3)CC2)C1=O.O=C(O)C(F)(F)F`, for which the “Percent Effect” value is on record as -0.5297%. For `O=C(CN1CCOCC1)N1CCC2(CCCN(C3CCOCC3)C2=O)C1` (configuration not stated) the value was 102.1%. For `Cn1cccc1C(=O)N1CC[C@H]2[C@H](CO[C@H]2CNS(C)(=O)=O)C1` the value was -6.617%; for `CCOC(=O)[C@H]1[C@@H](O)C(=O)N(C)C12CCN(C(=O)CC1CCCC1)CC2`, 108.5%; for `Cc1nc(-c2cc(C(=O)N3CCN(C)CC3)c3ccccn23)cn1C`, 1.368%. The result for `CCc1nc(CN2CCN(C(=O)c3cnccn3)CC2)cs1` reads -1.168%. On to `CSCc1nc(CNC(=O)C2CCCN(C(=O)N(C)C)C2)cs1` (configuration not stated), for which the “Percent Effect” value is on record as 1.326%. Consider `COc1ccc(N2CCN(C(=O)CCCc3cn[nH]c3)CC2=O)cc1`, for which the “Percent Effect” value is listed as -15.55%. The result for `Nc1nccc(N[C@H]2CN(CC(=O)NC3CCCCC3)C[C@@H]2C2CC2)n1` reads -21.82%; that for `CC[C@@H](C)[C@@H](N)C(=O)Nc1cccc(-c2cnc(N(C)CCO)nc2)c1`, 118.1%. Take `CC(=O)N1CCc2ccc(S(=O)(=O)N3CCCCC3C)cc21` (configuration not stated): the “Percent Effect” value was -39.69%. On to `Cc1oncc1C(=O)N1CCCc2c(C#N)nn(C)c2C1`, for which the “Percent Effect” value is 10.9%.

With `Cc1nc(CN(C)CC2CCCN2c2cccnn2)nc2ccccc12` (configuration not stated), the “Percent Effect” value is reported as 6.947%. The result for `CNC(=O)c1cc2c(nc1NC(C)C)CCNCC2` reads 9.833%; that for `COc1c(CNCc2cccc(Cn3ccnc3C)c2)c(C)nn1C.Cl`, 162.7%; that for `O=C(CCS(=O)(=O)C1CCCC1)N1CCCC(n2ccnc2)C1` (configuration not stated), 7.067%. The result for `O=C(O)[C@@H]1CCN(C(=O)Cc2ccccn2)[C@@H]1c1ccc(F)cc1` reads 124%; that for `Cc1nc(COC(=O)c2cccnc2C)no1`, 111.5%; that for `CC(c1cccc(-c2ccc(C(=O)O)cc2Cl)c1)N(C)C` (configuration not stated), -4.101%. As to `CC(C)Oc1ccc(CN2CCN3CCN(C)CC3C2)cc1CO` (configuration not stated), the “Percent Effect” value turned out to be 9.29%. `CC(C)CN1CCN(S(=O)(=O)c2cn(C)cn2)Cc2cccnc21.O=C(O)C(F)(F)F.O=C(O)C(F)(F)F`: the “Percent Effect” value was -3.796%. The result for `CN(C(=O)CC1=CCCCC1)C1CCCN(CCc2ccccc2)C1` (configuration not stated) reads 7.677%.

For the molecule `Nc1nc2c(c(N3CCSCC3)n1)CCN(Cc1ccccn1)CC2`, the “Percent Effect” value was 1.858%. Turning to `CN(C)CC(=O)N1CCc2ncnc(-c3ccsc3)c2CC1`, the “Percent Effect” value is given as -2.469%.

On to `CN(Cc1ccco1)C(=O)NCc1nnc2n1CCC2`, for which the “Percent Effect” value was 1.808%.

`CC(=O)Nc1ccc2c(c1)C1(CCOCC1)C(=O)N2c1ccsc1`: the “Percent Effect” value is on record as 7.168%. `O=C(NC[C@]1(O)CN(Cc2ccc(F)cc2)C[C@H]1O)c1ccccn1`: the “Percent Effect” value is reported as 127.5%. The result for `CCC(Nc1nnnn1-c1ccccc1)C(=O)Nc1ccccc1C` (configuration not stated) reads -5.481%; that for `Cc1nn(C)c2ncnc(N3CCCC(OCc4ccccn4)C3)c12` (configuration not stated), -6.916%; that for `CC(C)(C)Oc1ccncc1NCc1cscn1`, -14.11%. For the molecule `COc1cc(F)c(C(=O)NCc2cc(C)on2)c(F)c1`, the “Percent Effect” value was -19.16%. On to `O=C(COc1ccccc1)N1CCC[C@]2(C[C@@H](OCC3CC3)CO2)C1`, for which the “Percent Effect” value turned out to be 18.43%. On to `O=C(NCCN1CCCCCC1=O)c1n[nH]c(=O)c2ccccc12`, for which the “Percent Effect” value was -2.472%. The result for `CCN1CC2(CC1=O)CN(C(=O)NC(C)C)CCN(C(=O)NC(C)C)C2` reads 115.2%. As to `CC(C)CCC(=O)N1CC[C@@H]2[C@H](CC1)N(S(C)(=O)=O)CCS2(=O)=O`, the “Percent Effect” value turned out to be 94.59%. Turning to `CC(C)NC(=O)CN(C)C(=O)c1c(Cl)c2ccccc2n1C`, the “Percent Effect” value amounted to 7.479%. Take `O=C(NC[C@H]1OC[C@@H](NC2COC2)[C@@H]1O)C1CCCC1`: the “Percent Effect” value was -18.2%.

Take `Cc1ccc(S(=O)(=O)NCCCN2CCC(O)CC2)cc1Cl`: the “Percent Effect” value is on record as 11.47%.

With `CC(C)Nc1nc2c(s1)C(=O)CN(C(=O)NCc1ccccc1)C2`, the “Percent Effect” value is 95.64%.

Take `CNC(=O)c1ccc(OC)c(NCc2noc(-c3cccs3)n2)c1`: the “Percent Effect” value is reported as -3.924%.

In the case of `C1CC(CN2CC[C@@H]3O[C@@H](c4nnc(C5CC5)o4)C[C@H]3C2)CCO1`, the “Percent Effect” value is recorded as 104.3%.

The values are drawn from ChEMBL document CHEMBL3988442, “University of Dundee, Small-Polar-MMV Screening Library” (2021).
